The list is not random: actives were taken first. Their share in the collection is about 1.1%.
HttQ103 aggreg: inhibitors of mutant huntingtin aggregate formation in PC12 cells; PC12 HttQ103-GFP aggregates, Acumen cytometry, 40 h; Potency, µM (doses to about 46.1 µM), usual class: inhibitors; hit rate 1.1% among 220,000; also: nearly all actives have a fitted effect of over 60% in size
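PC12 cells with ecdysone-inducible HTT exon1 Q103-GFP, induced by 100 nM tebufenozide, given compounds in a concentration series. GFP aggregates (1–25 um, 6 SD above background) counted in lysates by laser-scanning cytometry, 488 nm excitation.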
AT treatment: candidate therapy for ataxia-telangiectasia; F2112 A-T fibroblasts, KAP-1 phosphorylation AlphaLISA; neocarzinostatin DNA damage 30 min before lysis; hit rate 0.19% among 320,000; AID 485349; Potency, µM (series often up to 57.5 µM), actives largely listed as activators; also: nearly all actives have a fitted effect of over 45% in size
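hTERT-immortalized A-T patient fibroblasts (F2112), 500 cells/well in OPTI-MEM, 1% FBS, got compounds for 60 min, then NCS for 30 min at 37C. Lysates were then assayed for phospho-KAP-1 by AlphaLISA (anti-pKAP1 donor, anti-KAP1 acceptor beads), 6 hr at 25C.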
HTT cytoprotect: protects HTT-Q103 PC12 cells, measured by ATP; Potency, µM (titrated, usually from 56.4 µM), usual class: activators; hit rate 0.14% among 230,000; PC12 HTT-Q103 induced, cytoprotection, ATP luminescence, 40 h; also: nearly all actives have a fitted effect of over 45% in size
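Compounds were screened for protection of PC12 cells against cell death after tebufenozide induction (100 nM final) of mutant Huntingtin exon 1 (Q103) fused to GFP.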
NPSR antag: neuropeptide S receptor (human) antagonism, cAMP; Q6W5P4; CHO-NPSR cells, cAMP TR-FRET, antagonist mode; Potency, µM (highest dose often 38.3 µM), most hits filed as inhibitors; hit rate 1% among 220,000; AID 1461; also: nearly all actives have a fitted effect of over 50% in size
mIDH1 inhibitor: inhibitors of human mutant IDH1 R132H; hit rate 0.093% among 390,000; O75874; Potency, µM (titrated, usually from 76.6 µM), hits mostly inhibitors; IDH1-R132H enzyme, NADPH consumption, diaphorase/resazurin fluorescence; also: nearly all actives have a fitted effect of over 65% in size
Target sequence (O75874 whole entry R132H, stated change not applied): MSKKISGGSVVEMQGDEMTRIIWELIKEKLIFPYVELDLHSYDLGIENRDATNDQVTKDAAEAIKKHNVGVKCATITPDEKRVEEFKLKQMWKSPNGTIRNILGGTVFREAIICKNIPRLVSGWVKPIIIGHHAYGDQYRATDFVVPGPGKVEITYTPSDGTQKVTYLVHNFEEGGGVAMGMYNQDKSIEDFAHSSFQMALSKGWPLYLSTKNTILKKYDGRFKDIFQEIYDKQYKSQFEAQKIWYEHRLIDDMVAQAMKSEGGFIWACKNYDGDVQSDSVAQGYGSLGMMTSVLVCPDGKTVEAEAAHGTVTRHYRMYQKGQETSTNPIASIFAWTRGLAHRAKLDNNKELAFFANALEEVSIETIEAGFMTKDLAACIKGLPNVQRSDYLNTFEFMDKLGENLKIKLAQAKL
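IDH1-R132H (0.5 ug/mL dispensed) in pH 7.5 Tris buffer was preincubated 30 min with compound, then given a substrate mix of 0.016 mM NADPH and 2 mM alpha-KG for 80 min at room temperature; remaining NADPH was read by diaphorase/resazurin fluorescence.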
Numbers stand for hits; n = inactive; u = inconclusive; x = not tested or not shown; [ ] = remark or other dose. Calls follow the shape of the dose curve; as a rule, active = well fitted curve in the direction sought with a large enough effect; inconclusive = small, poorly fitted or top-dose-only effect, or another doubt; inactive = no such curve, though single readings can be large; an effect the other way counts as inactive or inconclusive.

SMILES	HttQ103 aggreg	AT treatment	HTT cytoprotect	NPSR antag	mIDH1 inhibitor
Cc1ccc(/C=N/NC(=O)Cn2nnc(N)n2)cc1	n[9.22 µM]	25µM	n[10 µM]	n	n
COc1ccc2[nH]cc(C(O)CN3CCN(c4ccccc4)CC3)c2c1 (configuration not stated)	u	n	n[0.074 µM]	n	x
CN(C)c1ccc(N=Cc2ccco2)cc1	n[9.22 µM]	n	n	7.9µM	n
Nc1ncnc2c1ncn2[C@H]1O[C@@H](CO)[C@@H](O)[C@H]1N	x	x	n[10 µM]	x	x
COc1ccc(CNC(=O)COC(=O)c2cc(-c3ccc(Cl)s3)nc3ccccc23)cc1	n	n	n	10µM	n
CC(C)NC(=O)c1ccc(-n2c(-c3ccccc3)cc3c2CCCC3)cc1	x	x	x	x	n
CC(=O)c1ccccc1OCCn1nnc(-c2ccc(C)cc2)n1	20µM	n	n[10 µM]	n	n
COC(=O)[C@@H]1O[C@@H](SCCN)[C@@H](O)[C@H](O)[C@H]1O	x	x	n[10 µM]	x	x
CCC(=O)Nc1cc(SCCO)cc([N+](=O)[O-])c1	n	n	n	n	n
CCOC(=O)c1c(NC(=O)/C=C/C(=O)O)sc(C)c1-c1ccc(C(C)(C)C)cc1	u	u	n	10µM	u
COc1ccccc1-n1c(-c2ccccc2)c[n+]2c1CCc1ccccc1-2	2.2µM	n	n	n	n
COc1cc(/C=C2\SC(c3ccc(C)cc3)=NC2=O)cc(OC)c1O	n	n	n[10 µM]	2µM	n
COc1ccc(S(=O)(=O)Nc2cccc(SC)c2)cc1OC	0.71µM	n	n[10 µM]	n	n
O=C(Nc1ccccc1)C1=C(c2ccccc2)S(=O)(=O)CCS1(=O)=O	5µM	n	n	u	n
COc1ccc(-n2ncc(Cl)c(Cl)c2=O)cc1	4µM	n	x	n	n
CC(C)(C)C(=O)NC(=S)NNC(=O)c1ccncc1	n[9.22 µM]	n	n	n	n
CSc1cc(/C=N/O)c(SC)s1	13µM	n	n[10 µM]	n	n
CC(C)[C@H](NC(=O)OC(C)(C)C)c1nnc(S(=O)(=O)Cc2c(F)cccc2Cl)o1	10µM	n	n	13µM	n
COc1ccc(NC(=O)c2sc(SCc3ccccc3)nc2N)cc1	25µM	x	n[10 µM]	n	n
CCOc1cc([C@@H]2C[C@H]3CN(c4ccccc4)C(=O)[C@]34CCCN24)ccc1OC	7.1µM	n	n	n	n
CCOC(=O)C1=C(c2ccccc2)O/C(=C(/C#N)C(F)(F)F)S1	u	n	n	7.9µM	x
Cc1cccc2cc(C#N)c(SCC(=O)NCc3cccs3)nc12	n	n	n[10 µM]	7.9µM	n
O=C(O)[C@H]([C@H]1NCCS1)N1C(=O)c2ccccc2C1=O	x	x	n[10 µM]	x	x
COc1ccc(C(CC(=O)Nc2ccc(OC)c(OC)c2)N2Cc3ccccc3C2=O)cc1 (configuration not stated)	x	x	x	x	n
Cc1c(C(=O)N2CCC(C)CC2)c(S(=O)(=O)Nc2cccc(C#N)c2)c(C)n1C	x	x	x	x	n
SMILES	HttQ103 aggreg	AT treatment	HTT cytoprotect	NPSR antag	mIDH1 inhibitor
Cc1cc(O)c2c(c1)OC1(C)CCC3C(C)(C)CCCC34COC2C14 (configuration not stated)	n	x	n	x	x
CC(C)(C)OC(=O)N[C@@H](Cc1ccccc1)c1nnc(S(=O)(=O)Cc2cccc(F)c2)o1	u	u	n[0.074 µM]	u	n
COc1ccc(CCNC(=O)c2cc(-c3cccs3)on2)cc1OC	n	n	3.5µM	n	n
Cc1cccc2cc(COC(=O)COc3ccccc3)c(=O)[nH]c12	n	22µM	n[0.074 µM]	n	n
COc1ccc(C(CNC(=O)c2cccc([N+](=O)[O-])c2)N2CCOCC2)cc1 (configuration not stated)	x	x	x	x	n
COc1ccc(NC(=O)c2c(NCc3cccs3)sc3c2CCCCC3)cc1	x	x	x	x	n
COc1ccc(CCNC(=O)c2cc(-c3ccco3)on2)cc1OC	u	n	u	n	n
NC(=S)c1ccc[n+]([C@@H]2O[C@@H](COP(=O)([O-])OP(=O)(O)OC[C@@H]3O[C@@H](n4cnc5c(N)ncnc54)[C@@H](OP(=O)(O)O)[C@H]3O)[C@@H](O)[C@H]2O)c1	x	x	n[1.9 µM]	x	x
COC(=O)c1sc2cccc(F)c2c1S(=O)(=O)N1CCN(c2cccc(C)c2)C(C)C1 (configuration not stated)	x	x	x	x	n
COc1ccc2cc1Oc1ccc(cc1)C[C@H]1c3c(cc(OC)c4c3Oc3c(ccc5c3[C@H](C2)N(C)CC5)O4)CCN1C	x	n	x	x	n
COc1ccc(-c2nc3ccccc3n2Cc2ccc(C)cc2)cc1	u	x	n	n	n
O=C(/C=C/c1ccco1)NCC1COc2ccccc2O1 (configuration not stated)	n[9.22 µM]	25µM	n[10 µM]	n	n
CCC1=C(C[C@H]2NCCc3ccccc32)C[C@@H]2c3cc(OC)c(OC)cc3CCN2C1	x	x	n[10 µM]	x	x
O=C(NC1CCCC1)C(c1ccncc1)N(C(=O)c1ccco1)c1ccccc1 (configuration not stated)	x	n	x	x	n
CC(C)OC(=O)NCCOC(=O)Nc1cccc(Cl)c1	11µM	n	n[10 µM]	n	n
N#CC1=C(SCC(=O)c2ccccc2)NC2=C(C(=O)CCC2)C1c1ccco1 (configuration not stated)	11µM	n	n	n	n
CN(C)c1ccc(C(=N)c2ccc(N(C)C)cc2)cc1	x	x	n	x	x
COc1ccccc1-c1ccc(SCc2cccc(C)c2)nn1	22µM	n	u	n	n
CC(C)=NOc1cc(NC(=O)CCl)cc([N+](=O)[O-])c1	3.2µM	n	x	n	n
Cc1ccc(C(=O)N(Cc2ccc(N(C)C)cc2)CC2CCCO2)cc1 (configuration not stated)	x	x	x	x	n
CCC(C)NC(=O)C1CCN(C(=O)c2cc3sccc3n2Cc2ccc(Cl)cc2)CC1 (configuration not stated)	x	x	x	x	n
C[C@H](CO)N1C[C@H](C)[C@H](CN(C)C(=O)c2ccccn2)Oc2cc(C#Cc3ccc(F)cc3)ccc2S1(=O)=O	x	x	x	x	n
COc1ccc(S(=O)(=O)Nc2ccc(Oc3ncccn3)c(Cl)c2)cc1	n	n	n	n	n
O=C1C2=C(S[C@@H]3O[C@H](CO)[C@@H](O)[C@H](O)[C@H]3O2)C(=O)c2ccccc21	x	x	n	x	x
Oc1cc(O)c2c(c1)O[C@H](c1ccc(O)c(O)c1)[C@@H](O)[C@@H]2c1c(O)cc(O)c2c1O[C@@H](c1ccc(O)c(O)c1)[C@H](O)C2	x	x	n[10 µM]	x	x
COc1ccc(Cn2c(-c3ccc(C)cc3)c[n+]3ccccc23)cc1	8.9µM	n	n[1.9 µM]	n	n
CC(C)C(=O)Nc1cccc(C(=O)N2CCCCC2C)c1 (configuration not stated)	10µM	n	n	n	n
Cc1cc2nc(/C=C/c3nc4cc(C)c(C)cc4[nH]3)[nH]c2cc1C	n[9.22 µM]	22µM	n[10 µM]	n	n

From PubChem BioAssay
